# Results as given in PubChem BioAssay (NCI).
# Compounds without any hit were thinned out: in the full panel of roughly 83,000, 20% have a hit.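 Cell lines were cultured in 96-well plates, exposed to a single compound concentration, and assessed for percent growth 48 hours later.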 Unmarked numbers belong to inactive results. Calls of active or inactive are those of the source. How the source made its calls: active means growth percent below 10; inactive means the rest.
# How the values were obtained:
# Test in all cases: NCI-60 one-dose screen, 48 h (100 = growth as untreated, 0 = no growth, -100 = all killed)
# Settings in all cases: 10 µM unless noted
# [1] = system: HCT-15 colon
# [2] = system: HT29 colon
# [3] = system: SNB-75 CNS
# [4] = system: SNB-19 CNS
# [5] = system: U251 CNS
# [6] = system: PC-3 prostate
# [7] = system: SK-MEL-5 melanoma
# [8] = system: UACC-62 melanoma
# [9] = system: LOX IMVI melanoma
# [10] = system: SK-MEL-28 melanoma
SMILES,growth [1],growth [2],growth [3],growth [4],growth [5],growth [6],growth [7],growth [8],growth [9],growth [10]
CCCOC(=O)c1c(C)n(C)c2scc[n+]12,85.2%,79%,80.1%,88%,55.9%,75.6%,102%,84%,82%,91.5%
Brc1ccc(-c2nc3ccccc3s2)cc1,91.6%,107%,80.6%,94.9%,96.1%,83.6%,94.4%,89.1%,89.5%,109%
COc1cc2oc(-c3ccc(NC(=O)c4ccccc4)cc3)cc(=O)c2c(OC)c1OC,79.2%,84.3%,81%,75%,90.5%,71.7%,85.7%,85.4%,92.5%,93.3%
C=CCNCCC#N,99.9%,105%,79.1%,102%,107%,98.5%,99.1%,109%,59.5%,106%
CCOc1ccccc1/C=N\N=C(N/N=C/c1ccccc1OCC)N/N=C/c1ccccc1OCC,13.5%,-1.15% (active),22.3%,21.7%,13.4%,3.92% (active),-52.6% (active),16.1%,,30.7%
O=C(CBr)OCc1ccc([N+](=O)[O-])o1,93.9%,104%,91.4%,104%,92.1%,76.2%,113%,90.4%,,99.2%
COC(=O)c1ccc2[nH]c(O)c(C(=Nc3ccc(N(C)C(=O)CN4CCN(C)CC4)cc3)c3ccc([N+](=O)[O-])cc3)c2c1,73%,38%,54.7%,80.1%,42.6%,35.1%,49.4%,52.7%,46.2%,64.9%
COC(=O)[C@H](Cc1cn(C)cn1)NC(=O)[C@@H](NC(=O)Nc1cc(C(F)(F)F)cc(C(F)(F)F)c1)C(C)(C)C,70.5% [100 µM],-66.9% [100 µM] (active),-55.1% [100 µM] (active),-91.6% [100 µM] (active),-89.9% [100 µM] (active),-92.9% [100 µM] (active),-67.4% [100 µM] (active),-88.5% [100 µM] (active),-86.6% [100 µM] (active),-92.3% [100 µM] (active)
CC(O)C(N)=O (centres undefined),97.1%,111%,84.3%,106%,103%,92.6%,101%,107%,,100%
Cc1ccc(S(=O)(=O)N/N=C2\CC3CCC2C3)cc1 (centres undefined),96%,108%,85.7%,101%,96.8%,95.8%,99.8%,103%,103%,109%
O=C(/C=C\c1ccc(NCc2ccc(C(=O)O)cc2)cc1)CCl,72.4%,84.9%,91.1%,96.7%,84.5%,96.2%,100%,84.2%,5.63% (active),104%
C=C[C@]1(C)C=C2C(=O)[C@@]3(O)OC[C@@]4(CCCC(C)(C)C43O)C2(O)C(O)C1 (some centres undefined),12.9%,-68.6% (active),69.6%,99.3%,53.9%,55.2%,91.6%,86.3%,,47.2%
Cc1c(Cc2ccccc2)c(=O)oc2c(C)c(OCc3n[nH]c(=S)o3)ccc12,75.7%,86.8%,71.4%,85.8%,64.4%,11.2%,83.8%,90.4%,,110%
COc1cccc(CNC(=O)c2cccc(C3CC(=O)c4c(cc(OC)c(OC)c4OC)O3)c2)c1 (centres undefined),43.5%,68%,27.7%,51.2%,49.3%,20.8%,59.4%,24.3%,,65.7%
Cc1ccc(S(=O)(=O)Nc2cccc(Cn3c(=O)[nH]c4ccc(Oc5ncccn5)cc4c3=O)c2)cc1,91%,65.1%,78.9%,57.4%,79.1%,52%,53.8%,34.7%,,66.7%
O=C1c2cc([N+](=O)[O-])ccc2-c2cc(Cl)c(NC(=O)C(F)(F)F)cc21,95.4%,108%,91.1%,106%,110%,94.8%,100%,101%,,106%
Oc1ccc([S+](c2ccc(O)cc2)c2ccc(O)cc2)cc1,97.4%,108%,92.5%,99.7%,103%,97.9%,100%,101%,,105%
COc1ccc(Cn2cc3c(c2-c2ccc(OC)cc2)CCc2cnoc2-3)cc1,14.2%,7.18% (active),11.4%,45.5%,24%,24.8%,10.6%,44%,,51.2%
COc1ccc2cc(C(C)C(=O)Nc3ccc(S(=O)(=O)Nc4cc(C)on4)cc3)ccc2c1 (centres undefined),93.8%,121%,99.7%,117%,98.9%,104%,110%,108%,,111%
CCCCCc1ccnc(CC(=O)c2ccc(OC)cc2)c1,99.7%,70.5%,85.7%,97.8%,88.7%,76.1%,79.4%,89.5%,,104%
CC(=O)O.[In],109%,105%,90.6%,109%,98.8%,99.7%,95.2%,102%,,112%
Oc1ccccc1/C=N/N=C\c1ccccc1Cl,95.5%,97.5%,86.7%,91.5%,93.4%,88.1%,,92.1%,86.2%,
COC(=O)c1ccc2[nH]c(O)c(C(=Nc3ccc(N(C)C(=O)CN4CCN(C)CC4)cc3)c3ccc(OC)cc3)c2c1,10.4%,20%,6.7% (active),32.4%,19%,28.7%,,39.2%,16.1%,
COC(=O)c1ccc2[nH]c(O)c(C(=Nc3ccc(N(C)C(=O)CN4CCN(C)CC4)cc3)c3ccc4c(c3)OCO4)c2c1,8.49% (active),4.28% (active),-1.84% (active),14%,13.4%,19.3%,,31.8%,6.8% (active),20.8%
CCCCCCCCCCC1OC(C)CC(C)O1 (centres undefined),102%,106%,95.4%,109%,105%,101%,107%,107%,,102%
Cn1cnc2nc[nH]c2c1=S,101%,94.5%,79.2%,103%,103%,86.4%,100%,98.5%,,112%
Cc1nn(-c2ccccc2)c(N)c1N=C1NC(=O)/C(=C/c2ccc(Cl)cc2)S1,80.6%,106%,58.9%,83.6%,79.1%,76.8%,,77.3%,89.7%,
N=C(c1ccccc1)N(Cc1ccccc1)Cc1ccccc1,74.8%,53.4%,97.7%,99.8%,96.7%,81.5%,104%,87.3%,,98.8%
COC(=O)C(N)CC(C)C (centres undefined),103%,102%,93.9%,100%,98%,97.9%,103%,,,108%
CCCCCCCCCCCCCCCCCC1=NCCN1CS(=O)(=O)O,41%,2.18% (active),60.9%,80.4%,64.5%,39%,,88.9%,-2.88% (active),103%
